# Several values for one entry are separate records, joined by “and”; a condition that tells them apart may be missing. Identical values can stand only once.
# Molecular target: T1, Transcription intermediary factor 1-alpha (Homo sapiens) (UniProt O15164)
# T1 sequence (whole entry): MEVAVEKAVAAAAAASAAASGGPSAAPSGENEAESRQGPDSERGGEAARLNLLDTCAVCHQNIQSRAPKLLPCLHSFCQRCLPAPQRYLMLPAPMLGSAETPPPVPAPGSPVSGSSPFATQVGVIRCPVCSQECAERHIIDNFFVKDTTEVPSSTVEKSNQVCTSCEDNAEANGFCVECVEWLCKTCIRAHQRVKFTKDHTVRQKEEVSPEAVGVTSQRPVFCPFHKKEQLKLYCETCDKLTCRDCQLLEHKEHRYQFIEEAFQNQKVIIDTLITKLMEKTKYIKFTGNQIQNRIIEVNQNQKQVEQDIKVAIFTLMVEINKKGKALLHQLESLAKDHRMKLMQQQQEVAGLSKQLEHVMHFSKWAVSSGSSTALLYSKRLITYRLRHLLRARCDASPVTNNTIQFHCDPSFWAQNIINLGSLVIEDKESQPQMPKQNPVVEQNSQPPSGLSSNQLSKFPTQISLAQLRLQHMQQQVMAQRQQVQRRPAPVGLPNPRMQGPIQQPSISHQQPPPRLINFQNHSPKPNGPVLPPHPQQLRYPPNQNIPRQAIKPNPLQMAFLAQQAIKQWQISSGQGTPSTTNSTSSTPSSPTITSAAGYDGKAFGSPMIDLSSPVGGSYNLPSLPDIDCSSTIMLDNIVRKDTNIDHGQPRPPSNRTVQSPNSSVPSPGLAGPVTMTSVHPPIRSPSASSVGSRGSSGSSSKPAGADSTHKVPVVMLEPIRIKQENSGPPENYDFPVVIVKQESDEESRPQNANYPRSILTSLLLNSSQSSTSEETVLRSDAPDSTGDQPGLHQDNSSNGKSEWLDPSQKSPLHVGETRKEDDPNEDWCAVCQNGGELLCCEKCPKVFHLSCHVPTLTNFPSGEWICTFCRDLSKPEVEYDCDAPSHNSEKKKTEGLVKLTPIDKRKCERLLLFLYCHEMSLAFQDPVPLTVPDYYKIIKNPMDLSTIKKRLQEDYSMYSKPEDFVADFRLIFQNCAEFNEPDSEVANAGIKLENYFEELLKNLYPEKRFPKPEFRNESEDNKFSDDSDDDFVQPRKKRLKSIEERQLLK
# Settings: Compound concentration 20.0 uM, Protein concentration 2.0 uM, Result type QC Liability
row,Compound,ΔTm
1,Cc1ccc2c(NS(=O)(=O)c3ccccc3Cl)cccc2c1Oc1ncccc1-c1ccnc(N[C@H]2CCCNC2)n1,1.37 °C
2,COc1cc(-c2cncc(-c3ccc(N4CCN(C(C)C)CC4)cc3)c2C)cc(F)c1C(N)=O,-3.06 °C
3,C[C@@H](COCCC(=O)N1CCN(c2ncc(C(F)(F)F)cn2)CC1)Nc1cn[nH]c(=O)c1C(F)(F)F,-0.95 °C
4,Nc1ncc2c(n1)-c1c([nH]c3ccc(C4=CCOCC4)cc13)CCC2,0.27 °C
5,Cc1ncsc1-c1ccc(CNC(=O)[C@@H]2C[C@@H](O)CN2C(=O)[C@@H](NC(=O)CCCCNC(=O)c2ccc(-c3ccc(N4CCN(C)CC4)c(NC(=O)c4c[nH]c(=O)cc4C(F)(F)F)c3)cc2)C(C)(C)C)cc1,-1.25 °C
6,Cc1cc(-c2cc3ncccc3c(OC[C@H]3CCCNC3)n2)ccc1N(C)C,-2.49 °C
7,Cc1nc(-c2ccc(C(F)(F)F)cc2)sc1C(=O)NCc1ccc(OC(C)(C)C(=O)O)cc1,-1.73 °C
8,CNC(=O)c1ccc2c(c1)NC(=O)/C2=C(\Nc1ccc(CN2CCCCC2)cc1)c1ccccc1,-3 °C
9,CCCCCCC(Sc1nc(Cl)cc(NCc2ccc(-c3ccccc3)cc2)n1)C(=O)O (centres undefined),0.51 °C
10,N=C(N)Nc1cc(C2CCNCC2)cc(C(F)(F)F)c1,0.35 °C
11,CCS(=O)(=O)c1ccc(OC)c(Nc2ncc(-c3cccc(F)c3)o2)c1,-1.42 °C
12,CC(F)(F)CN1C(=O)c2[nH]nc(-c3cccc4[nH]c(=O)oc34)c2C1c1ccc(Oc2cc(C(F)(F)F)cc(C(F)(F)F)c2)cc1 (centres undefined),-1.2 °C
13,NC(=O)OC[C@H](NC(=O)Cn1nc(-c2ccc(Cl)cc2)n(C[C@H](O)C(F)(F)F)c1=O)c1cccc(C(F)(F)F)c1,0.59 °C
14,COc1cc(Oc2nc(-c3ccc(NC(=O)C4CCOC4)cc3)nn3c(C)nc(C)c23)cc(OC)c1OC (centres undefined),0.42 °C
15,Cc1cnc(-c2cnc(NCCNc3ccc(C#N)cn3)nc2-c2ccc(Cl)cc2Cl)[nH]1,-0.78 °C
16,O=C(Cc1ccccc1[N+](=O)[O-])Nc1ccc(-c2ccc(C(O)(C(F)(F)F)C(F)(F)F)cc2F)cc1,0.45 °C
17,Cc1cc(OC2CCS(=O)(=O)CC2)cc(C)c1-c1cccc(COc2ccc(C(=O)O)c(F)c2)c1,-2.6 °C
18,CCC(F)(F)c1cc(N2CCC(S(C)(=O)=O)CC2)nc2sc(C(N)=O)c(N)c12,0.36 °C and -3.9 °C and -0.99 °C
19,CC(C)(C)c1cc(NC(=O)c2csc(Nc3ccc(Cl)cc3)n2)no1,0.11 °C
20,NC(=O)c1sc2nc(N3CCC(NC[C@H](O)c4ccccn4)CC3)cc(C(F)(F)F)c2c1N,-3.39 °C

row,Compound,ΔTm
1,CC(C)(C)OC(=O)CN(Cc1ccc(Cl)cc1)Cc1ccc([N+](=O)[O-])s1,-2.89 °C
2,C=CC(=O)Nc1cccc(C(=O)Nc2ccc(Nc3cc(-c4c(-c5ccc(F)cc5)nc(SC)n4C)ccn3)cc2)c1,-0.89 °C
3,Cc1nn(C)c(COc2ccc(N3CCN(S(=O)(=O)N(C)C)CC3)cc2)c1-c1cccc2c(CCCOc3cccc4ccccc34)c(C(=O)O)n(CCN3CCOCC3)c12,-0.84 °C
4,CCN(CC)C/C=C/C(=O)Nc1cc2c(Nc3ccc(F)c(Cl)c3)ncnc2cc1OCC1CC1,-0.54 °C
5,COc1cc(-c2cn[nH]c2)ccc1C(=O)Nc1ccc2c(c1)CCNCC2,-2.57 °C
6,O=C(O)Cc1ccc(CCNS(=O)(=O)c2ccc(Cl)cc2)cc1,-0.53 °C
7,CCc1c(-c2ccc3[nH]ncc3c2)cnc(N)c1-c1ccc(O)cc1,-2.74 °C
8,Cn1cc(-c2cnc3ccc4ccc(CS(=O)(=O)NCc5ccccn5)cc4c(=O)c3c2)cn1,-0.28 °C
9,O=C(NCCN1CCOCC1)c1ccc2nn(CCOc3ccc(Cl)cc3)cc2c1,0.35 °C
10,O=C(O)C[C@H]1CCn2c1c(Sc1ccc(Cl)cc1)c1ccc(F)cc12,-1.67 °C
11,COCCN(C)c1ccc(NC(=O)/C=C(\C)c2ccc3ccccc3c2)c(C(=O)O)c1,-0.91 °C
12,O=C(Nc1ccc(N2CCC(C(=O)N3CCOCC3)CC2)cc1)c1cnc(Oc2ccccc2)nc1,-0.59 °C
13,COc1ccc(C(=O)N[C@H](C)c2cccc(C(=O)Nc3nc4c(s3)CN(C)CC4)c2)cc1C,-2.54 °C
14,Cc1cc(-c2ccnc(Nc3cnn(C)c3)n2)ccc1CNC(=O)N1CC(OC(C)C)C1,0.22 °C
15,CS(=O)(=O)c1cc(C2(NC(=O)c3cncc4c3cnn4-c3ccc(F)cc3)CC2)ccn1,0.27 °C
16,CC#CCC(C)[C@H](O)/C=C/[C@@H]1[C@H]2C/C(=C/CCCC(=O)O)C[C@H]2C[C@H]1O (some centres undefined),0.19 °C
17,O=C(N[C@H](Cc1ccccc1)C(=O)O)c1cccc(OCc2cccnc2)c1,-0.73 °C
18,CC(C)(C)c1cnc(CSc2cnc(NC(=O)C3CCNCC3)s2)o1,-1.61 °C
19,NCCCc1c(C(=O)O)[nH]c2ccc(C(=O)Nc3ccccc3)cc12,-4.02 °C

# From ChEMBL document CHEMBL5308504, “Tm Shift (DSF) assay results for EUbOPEN Chemogenomics Library” (2023)
